Experimental data from PubChem BioAssay AID485297 (National Center for Advancing Translational Sciences (NCATS), 2010).
The campaign covered roughly 320,000 compounds. About 9,100 (2.8%) were called active. Entries that show only a call come without a potency. Another 3% or so got no clear call; they are omitted. The call rests on the fitted dose curve; in most records, active means well fitted activation curve with a large enough effect; inconclusive means small, poorly fitted or top-dose-only effect; inactive means no such curve, though single readings can be large or run the other way. The full list was thinned out, with actives kept by preference.

Experiment: qHTS Assay for Rab9 Promoter Activators; further: nearly all actives have a fitted effect of over 60% in size
Settings: Huh7 Rab9 promoter-luciferase reporter, luminescence, 24 h; series mostly up to 9.22 µM
Summary of the method: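 Luminescence from Amplite-detected luciferase (10 minutes, ambient) reports Rab9 promoter activation. Before that, stable Rab9-luciferase Huh7 cells (1500/well, reduced-serum OP-MEM I plus 10% FBS) were exposed to compound for 24 hours at 37C.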
Potency means the concentration at half of the fitted maximal effect.

Compound	Potency
O=S(=O)(c1cccc(S(=O)(=O)N2CCC(n3nnc4ccccc43)CC2)c1)N1CCCCC1	inactive
Fc1ccc(COc2ccc(-c3nnco3)cc2)cc1	3980 nM (active)
COc1cccc(CNC(=O)COc2cc(O)c3c(c2)OC(C)(C)CC3=O)c1	inactive
COc1ccc(OC)c(NC(=O)c2sc3nc(C)cc(C)c3c2N)c1	inactive
COc1ccc(CCNC(=O)COC(=O)C2CC2C)cc1 (centres undefined)	inactive
COc1ccc2cc(C(=O)O)n(CC(=O)c3ccccc3)c2c1	inactive
COc1cccc(C2=CC(=O)C[C@H](c3ccc(F)cc3)C2)c1OC	inactive
CC1CC(=O)Nc2ccccc2N1C(=O)COc1ccc2cc(Br)ccc2c1 (centres undefined)	inactive
CCn1nnnc1SCC(=O)Nc1ccc(N(C)C)cc1	inactive
COc1ccc(Cl)cc1C(=O)OCC(=O)NCc1cccs1	inactive
CCNc1nc(-c2cc3ccccc3o2)cs1	1260 nM (active)
Nc1ncc(-c2cc3ccccc3oc2=O)s1	1120 nM (active)
C=C(C)C1CC=C(C)/C(=N\NC(=O)CNc2ccccc2OC)C1 (centres undefined)	inactive
CC1CCN(C(=O)COC(=O)c2cc(=O)[nH]c3ccccc23)CC1	2510 nM (active)
CN(CC(=O)NCC(c1ccccc1)N1CCCC1)S(=O)(=O)c1ccc(Cl)cc1 (centres undefined)	inactive
CCn1cnc2scc(-c3ccc(C)c(C)c3)c2c1=O	inactive
O=C(NCCc1cccc(F)c1)C1CCCN(c2nc3ccccc3s2)C1 (centres undefined)	inactive
Nc1ccc(N=Nc2ccccc2Cl)c(N)n1	2820 nM (active)
CC1CCCCC12NC(=O)N(CC(=O)Nc1ccc(S(=O)(=O)Nc3ncccn3)cc1)C2=O (centres undefined)	inactive
CC(Oc1ccc(F)cc1F)C(=O)/C=C/N(C)C (centres undefined)	inactive
NS(=O)(=O)c1ccc(CCNC(=O)COC(=O)COc2cccc(C(F)(F)F)c2)cc1	inactive
Cc1cc(/C=N/NC(=O)c2cccnc2)c(C)n1CC(C)C	2820 nM (active)

Compound	Potency
NC(=O)COC(=O)/C=C/c1ccc2ccccc2n1	inactive
O=C(COc1ccc(Cl)cc1)Nc1ccc2oc(=O)ccc2c1	inactive
CCN(CC(=O)Nc1c(F)cccc1F)C(=O)c1cnc(C)cn1	inactive
O=C(Nc1cc(-c2nc3ncccc3o2)ccc1Cl)c1ccco1	inactive
COc1cc(NC(=O)c2cccs2)ccc1NC(=O)c1ccccc1Cl	inactive
COc1ccccc1OCCNC(=O)C(CCSC)NC(=O)COc1ccccc1 (centres undefined)	inactive
O=C(NCCc1ccccc1)c1ccc2c(c1)N(Cc1ccccc1)CCS2	inactive
CC(C(=O)N1CCc2ccccc21)N(C)CC(=O)Nc1ccc(F)cc1 (centres undefined)	inactive
O=C(CSc1nnc(-c2ccco2)n1-c1ccccc1)NCCc1ccccc1	inactive
CCC(=O)Nc1ccc(C(=O)Nc2cc(C)on2)cc1	inactive
Cc1ccc(C(=O)Nc2ccc(C)c(S(=O)(=O)N(C)C)c2)s1	1000 nM (active)
CN(Cc1ccc(F)cc1)C(=O)COc1ccc2ccccc2c1	inactive
Cc1cc(C)nc(N2CCC(C(=O)Nc3ccc4c(c3)OCCO4)CC2)n1	inactive
O=C(CNC(=O)c1ccc(F)cc1)c1ccccc1	794 nM (active)
O=C(CSc1nnc(N2CCOCC2)n1-c1cccc(F)c1)N1CCN(c2ccccn2)CC1	inactive
O=C(c1cc(-c2cccs2)on1)N1CCCCC1	562 nM (active)
N#CCC(=O)Nc1ccc(C(=O)OCC(=O)Nc2sc3c(c2C#N)CCCC3)cc1	inactive
FC(F)(F)c1cnc(Oc2ccccc2-c2nnc(-c3ccc(Cl)cc3)o2)c(Cl)c1	inactive
COc1ccc(S(=O)(=O)N2CCOCC2)cc1NC(=O)c1ccc(OCC(C)C)c(OC)c1	inactive
CCN(CC)S(=O)(=O)c1ccc(CNC(=O)CN2C(=O)NC3(CCc4ccccc43)C2=O)cc1 (centres undefined)	inactive
O=[N+]([O-])c1ccc2c(c1)Nc1nc3ccccc3nc1N2	inactive
O=[N+]([O-])c1cccc(C2=NCCS2)c1	inactive

Compound	Potency
CC(NC(=O)CN(C)S(=O)(=O)c1ccc(F)cc1)C1CC2CCC1C2 (centres undefined)	inactive
Cc1ccsc1C(=O)OCC(=O)Nc1cccc(F)c1	inactive
CCN(CC(=O)NCc1ccc(Cl)cc1)C(=O)c1c(C)noc1C	inactive
NC(=O)CSc1nnc(NC(=O)c2ccc(Br)o2)s1	inactive
CC(C)c1cc(C(N)=O)c(NC(=O)c2cccc(COc3ccc(Br)cc3)c2)s1	1260 nM (active)
COc1cccc(C(=O)NCCSc2ccc(Br)cc2)c1	inactive
CCOc1ccc(S(=O)(=O)N2CCCCC2)cc1NC(=O)CN1CCCC1c1cccs1 (centres undefined)	inactive
CN(c1ccccc1)S(=O)(=O)c1ccc(C(=O)NCCc2ccccc2)cc1	inactive
COc1ccc(-n2ncc3c(N4CCCc5ccccc54)ncnc32)cc1	794 nM (active)
O=[N+]([O-])c1cc(Br)c(O)c(/C=N/Nc2nc3ccccc3s2)c1	inactive
Cc1ccc(S(=O)(=O)CCC(=O)OCC(=O)NCCc2ccc(S(N)(=O)=O)cc2)cc1	inactive
COc1ccc(C(=O)NNC(=O)c2cnccn2)cc1[N+](=O)[O-]	inactive
O=S(=O)(NCCCCCCNS(=O)(=O)c1c(F)cccc1F)c1ccc2c(c1)OCCO2	inactive
FC(F)(F)c1ccnc(Oc2ccc(C3=NCCS3)cc2)c1	708 nM (active)
C(=N\n1cnnc1)/c1cccnc1	inactive
CCOC(=O)c1ccc(NC(=O)CNC(=O)c2ccco2)cc1	inactive
CC(C)(C)c1ccc(/C=C/C(=O)Nc2ncccn2)cc1	3980 nM (active)
CCN(CC(=O)Nc1ccc(OC)cc1)C(=O)c1ccc(=O)n(Cc2ccccc2)n1	inactive
C=CCC(NC(=O)Cc1ccccc1)C(=O)NCCC (centres undefined)	inactive
COC(=O)c1ccc(/C=N/N2C(C)CCCC2C)cc1 (centres undefined)	2240 nM (active)
O=C1C2C3C=CC(C3)C2C(=O)N1c1ccc(-c2nc3ccccc3c(=O)o2)cc1 (centres undefined)	inactive
COc1ccc(NC(=O)CC2SC(N3CCCCC3)=NC2=O)cc1OC (centres undefined)	inactive

Compound	Potency
O=C(OCc1ccccc1F)c1ccc2c(c1)OCCO2	3160 nM (active)
CCNC(=O)CC1C(=O)N(c2ccc(OC)cc2)C(=S)N1CCc1ccncc1 (centres undefined)	inactive
COC(=O)c1cc(NC(=O)C2C3C=CC(C3)C2C(=O)O)cc(C(=O)OC)c1 (centres undefined)	inactive
Cc1ccc(-n2nc3ccc(NC(=O)/C=C/c4ccco4)cc3n2)cc1C	inactive
COc1ccc2cc(C3=CC(=O)C[C@H](c4ccc5c(c4)OCO5)C3)ccc2c1	inactive
Clc1ccc2nc(CSc3ccccc3)cn2c1	316 nM (active)
CCOc1ccc(NC(=O)CN(C)C(=O)Cn2c(=O)cnc3ccccc32)cc1OCC	inactive
Cc1cc(C(=O)CSc2nc(N)cc(=O)[nH]2)c(C)n1-c1cccc(F)c1	inactive
O=C(c1ccc(F)cc1)n1cc(C(=S)N2CCOCC2)c2ccccc21	inactive
CCN(CC)S(=O)(=O)c1ccc2[nH]c(=O)cc(C(=O)N(C)C3CCS(=O)(=O)C3)c2c1 (centres undefined)	inactive
CC(=O)Nc1ccc(NC(=O)CSc2nnc(C3CC3)n2-c2ccccc2)cc1	inactive
C=CCNc1nc(Nc2ccc(Cl)cc2)nc(OC)n1	inactive
CC1CCN(S(=O)(=O)c2ccc3c(c2)n(C)c(=O)n3C)CC1	inactive
O=C(Nc1cccc([N+](=O)[O-])c1)c1ccc2c(c1)OCO2	inactive
Cc1ccc(C)c(NC(=O)c2ccc3nccnc3c2)c1	inactive
CCN(CC)S(=O)(=O)c1ccc(N2CCOCC2)c(NC(=O)c2ccc(=O)n(C)n2)c1	inactive
O=C(O)CSc1ccc(S(=O)(=O)N2CCCC2)cn1	inactive
Brc1ccc(-c2csc(N/N=C/c3ccc4c(c3)OCO4)n2)cc1	inactive
Cn1c(-c2ccc(C(F)(F)F)cc2)cc2onc(-c3ccccc3)c2c1=O	447 nM (active)
CC(C)(CNC(=O)Cc1ccc(Cl)cc1Cl)N1CCOCC1	inactive
CSc1ccccc1OCc1cc(C(=O)N(C)CCc2c(C)n[nH]c2C)no1	inactive
CCO/N=C(/C)c1c(O)cc(-c2ccccc2)n(-c2ccccc2)c1=O	inactive

Compound	Potency
O=C(COC(=O)Cc1ccccc1F)NCCc1ccccc1	inactive
CCOc1ccc(NC(=O)c2ccc(NC(=O)COC(=O)c3ccc(NC(=O)CC#N)cc3)cc2)cc1	2240 nM (active)
O=c1cc(CCl)nc2scc(-c3ccccc3)n12	inactive
Brc1ccc(CN2CC[C@H]3C=CCc4cccc(c43)C2)cc1	inactive
NC(=O)Cc1ccc2c(c1)[nH]c1ccccc12	inactive
O=C(Nc1ccc(F)cc1)c1cc2c(s1)CCCC2	1260 nM (active)
C=CCn1c(SCC(=O)NC(=O)Cc2ccccc2)nc2ccccc2c1=O	inactive
CCS(=O)(=O)Nc1ccc(C(=O)NCCSc2ccccc2)cc1	inactive
N#Cc1ccc(C2=CC(=O)C[C@H](c3ccc(Cl)cc3)C2)cc1	inactive
COc1ccc(C)cc1NC(=O)c1ccc(-c2ccc(C(C)=O)cc2)o1	inactive
COc1ccc(CN2CCN(C(=O)c3cc(C4CC4)nn3-c3ccccc3)CC2)cc1F	inactive
Cc1cccc2cc3c(N)c(C(=O)N4CCCc5ccccc54)sc3nc12	inactive
Cc1cccc(NS(=O)(=O)c2cccc(C(=O)NNC(=O)c3ccccc3O)c2)c1	inactive
O=C(O)Cc1sc(-c2ccccc2)nc1-c1cccs1	inactive
C=CCn1c(=NC(=O)c2cccs2)sc2cc(NC(C)=O)ccc21	3980 nM (active)
c1ccc(CSc2nnc(-c3ccco3)n2Cc2ccccc2)cc1	3550 nM (active)
CCOc1cccc(NC(=O)CC#N)c1	inactive
Cc1cc(C)cc(OCC(=O)Nc2ccc(N3CCOCC3)cc2N2CCOCC2)c1	inactive
Cc1c(NC(=O)c2cc(-c3ccc(Br)cc3)on2)c(=O)n(-c2ccccc2)n1C	inactive
O=C(CSc1nnc2ccccn12)c1ccccc1	2510 nM (active)
CCOc1ccc2nc(N(CCN(C)C)C(=O)c3ccc4ccccc4c3)sc2c1	inactive
